Results filed as inconclusive are left out. Where a call stands in place of a potency, no number is given. Calls of active or inactive are those of the source. Calls follow the shape of the dose curve; as a rule, active = well fitted curve in the direction sought with a large enough effect; inconclusive = small, poorly fitted or top-dose-only effect, or another doubt; inactive = no such curve, though single readings can be large; an effect the other way counts as inactive or inconclusive.
Key:
[1] = Quantitative High-Throughput drug screen in 47 multiple myeloma cell lines against the NCATS MIPE library collection: Karpas417_ECACC cell viability assay (AID 1918961); settings: Karpas417 myeloma viability, CellTiter-Glo ATP luminescence, 48 h; viability (% of DMSO): at 45.8 µM (top of the series); also: potency is read from the fitted curve at half-maximal effect
Summary of the method: (§1)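 CellTiter-Glo luminescence (ATP) after 48 h compound exposure, 37C/5% CO2; 500 cells/well; MIPE 4.0 approved/investigational drugs pinned in; DMSO = 100%, media only = 0% viability.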

[2] = Quantitative High-Throughput drug screen in 47 multiple myeloma cell lines against the NCATS MIPE library collection: JIM3_ECACC cell viability assay (AID 1918963; also: nearly all actives have a fitted effect of over 35% in size; also: potency is read from the fitted curve at half-maximal effect)
Summary of the method: (§2)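 Steps: seed 500 cells per well; pin-transfer MIPE 4.0 library; incubate 48 h at 37C, 5% CO2, humidified; add CellTiter-Glo, 5 min room temperature; read luminescence.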

[3] = Quantitative High-Throughput drug screen in 47 multiple myeloma cell lines against the NCATS MIPE library collection: JIM1_ECACC cell viability assay (AID 1918964; also: potency is read from the fitted curve at half-maximal effect)
Summary of the method: (§3)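 Inhibition of cell viability is measured here. Each line was plated at 500 cells per well, treated with MIPE 4.0 drugs, kept 48 hours at 37C, then assayed for ATP content by CellTiter-Glo luminescence.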

[4] = Quantitative High-Throughput drug screen in 47 multiple myeloma cell lines against the NCATS MIPE library collection: INA6_PLB cell viability assay (AID 1918965; also: nearly all actives have a fitted effect of over 55% in size; also: potency is read from the fitted curve at half-maximal effect)
Summary of the method: as §1

[5] = Quantitative High-Throughput drug screen in 47 multiple myeloma cell lines against the NCATS MIPE library collection: JJN3_DSMZ cell viability assay (AID 1918966; also: nearly all actives have a fitted effect of over 50% in size; also: potency is read from the fitted curve at half-maximal effect)
Summary of the method: as §3

[6] = Quantitative High-Throughput drug screen in 47 multiple myeloma cell lines against the NCATS MIPE library collection: H1112_PLB cell viability assay (AID 1918967; also: nearly all actives have a fitted effect of over 30% in size; also: potency is read from the fitted curve at half-maximal effect)
Summary of the method: as §3

[7] = Quantitative High-Throughput drug screen in 47 multiple myeloma cell lines against the NCATS MIPE library collection: Karpas25_ECACC cell viability assay (AID 1918968; also: nearly all actives have a fitted effect of over 35% in size; also: potency is read from the fitted curve at half-maximal effect)
Summary of the method: as §3

[8] = Quantitative High-Throughput drug screen in 47 multiple myeloma cell lines against the NCATS MIPE library collection: KMS27_JCRB cell viability assay (AID 1918970); also: nearly all actives have a fitted effect of over 30% in size; also: potency is read from the fitted curve at half-maximal effect
Summary of the method: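 KMS27_JCRB myeloma cells, 500 per well, exposed 48 h at 37 C, 5% CO2 to MIPE 4.0 compounds. Viability from ATP by CellTiter-Glo luminescence, normalized to DMSO (100%) and medium-only (0%) wells.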

[9] = Quantitative High-Throughput drug screen in 47 multiple myeloma cell lines against the NCATS MIPE library collection: KMS12BM_JCRB cell viability assay (AID 1918971); also: nearly all actives have a fitted effect of over 35% in size; also: potency is read from the fitted curve at half-maximal effect
Summary of the method: (§4)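 Viability readout: CellTiter-Glo luminescence following 5 min room-temperature incubation with reagent. Prior exposure: 48 h, 37C, humidified 5% CO2, 500 cells per well.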

[10] = Quantitative High-Throughput drug screen in 47 multiple myeloma cell lines against the NCATS MIPE library collection: KMS12PE_JCRB cell viability assay (AID 1918972); also: nearly all actives have a fitted effect of over 30% in size; also: potency is read from the fitted curve at half-maximal effect
Summary of the method: as §1

[11] = Quantitative High-Throughput drug screen in 47 multiple myeloma cell lines against the NCATS MIPE library collection: KMS20_JCRB cell viability assay (AID 1918973); also: nearly all actives have a fitted effect of over 45% in size; also: potency is read from the fitted curve at half-maximal effect
Summary of the method: as §3

[12] = Quantitative High-Throughput drug screen in 47 multiple myeloma cell lines against the NCATS MIPE library collection: KMS26_JCRB cell viability assay (AID 1918975); also: nearly all actives have a fitted effect of over 45% in size; also: potency is read from the fitted curve at half-maximal effect
Summary of the method: as §4

[13] = Quantitative High-Throughput drug screen in 47 multiple myeloma cell lines against the NCATS MIPE library collection: MOLP8_DSMZ cell viability assay (AID 1918977); also: nearly all actives have a fitted effect of over 45% in size; also: potency is read from the fitted curve at half-maximal effect
Summary of the method: (§5)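 500 cells/well; MIPE 4.0 drugs pin-transferred; 48 h, 37C, 5% CO2. CellTiter-Glo, 5 min RT, luminescence. Controls: DMSO 100%, media 0%.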

[14] = Quantitative High-Throughput drug screen in 47 multiple myeloma cell lines against the NCATS MIPE library collection: NCIH929_DSMZ cell viability assay (AID 1918978); also: nearly all actives have a fitted effect of over 35% in size; also: potency is read from the fitted curve at half-maximal effect
Summary of the method: as §5

[15] = Quantitative High-Throughput drug screen in 47 multiple myeloma cell lines against the NCATS MIPE library collection: MM1S_ATCC cell viability assay (AID 1918980); also: nearly all actives have a fitted effect of over 45% in size; also: potency is read from the fitted curve at half-maximal effect
Summary of the method: as §5

[16] = Quantitative High-Throughput drug screen in 47 multiple myeloma cell lines against the NCATS MIPE library collection: MM1R_ATCC cell viability assay (AID 1918981); also: nearly all actives have a fitted effect of over 35% in size; also: potency is read from the fitted curve at half-maximal effect
Summary of the method: as §5

[17] = Quantitative High-Throughput drug screen in 47 multiple myeloma cell lines against the NCATS MIPE library collection: LP1_DSMZ cell viability assay (AID 1918982); also: nearly all actives have a fitted effect of over 35% in size; also: potency is read from the fitted curve at half-maximal effect
Summary of the method: as §5

[18] = Quantitative High-Throughput drug screen in 47 multiple myeloma cell lines against the NCATS MIPE library collection: KHM11_PLB cell viability assay (AID 1918962); also: nearly all actives have a fitted effect of over 35% in size
Summary of the method: as §2

[19] = Quantitative High-Throughput drug screen in 47 multiple myeloma cell lines against the NCATS MIPE library collection: OCIMY1_PLB cell viability assay (AID 1918979); also: nearly all actives have a fitted effect of over 35% in size
Summary of the method: as §5

[20] = Quantitative High-Throughput drug screen in 47 multiple myeloma cell lines against the NCATS MIPE library collection: MMM1_PLB cell viability assay (AID 1918976); also: nearly all actives have a fitted effect of over 35% in size
Summary of the method: as §5

SMILES	Potency [1]	Potency [2]	Potency [3]	Potency [4]	Potency [5]	Potency [6]	Potency [7]	Potency [8]	Potency [9]	Potency [10]	Potency [11]	Potency [12]	Potency [13]	Potency [14]	Potency [15]	Potency [16]	Potency [17]	Potency [18]	Potency [19]	Potency [20]
CC[C@@]1(O)C(=O)OCc2c1cc1n(c2=O)Cc2cc3c(CN(C)C)c(O)ccc3nc2-1	0.743 µM (active)	5.26 µM (active)	0.743 µM (active)	0.0296 µM (active)	5.9 µM (active)	0.418 µM (active)	0.662 µM (active)	0.0833 µM (active)	1.87 µM (active)	2.64 µM (active)	0.235 µM (active)	20.9 µM (active)	1.32 µM (active)	0.743 µM (active)	0.166 µM (active)	0.166 µM (active)	13.2 µM (active)	–	–	–
Cn1c(=O)c2[nH]cnc2n(C)c1=O	–	inactive	–	inactive	–	inactive	inactive	inactive	inactive	inactive	inactive	inactive	inactive	inactive	23.5 µM (active)	–	inactive	inactive	–	–
CCc1cccc2c3c([nH]c12)C(CC)(CC(=O)O)OCC3 (centres undefined)	inactive	inactive	–	inactive	–	inactive	–	inactive	–	inactive	–	inactive	–	inactive	inactive	–	inactive	–	–	–
CN1CCC(=C2c3ccccc3CC(=O)c3sccc32)CC1	inactive	–	–	8.33 µM (active)	–	6.62 µM (active)	7.43 µM (active)	–	–	inactive	inactive	–	inactive	4.18 µM (active)	16.6 µM (active)	–	inactive	–	inactive	–
COc1ccc2[nH]cc(CCNC(C)=O)c2c1	inactive	–	0.0074 µM (active)	–	–	inactive	inactive	inactive	inactive	inactive	inactive	9.35 µM (active)	inactive	inactive	0.372 µM (active)	5.26 µM (active)	–	–	inactive	–
CC12CC3CC(C)(C1)CC(N)(C3)C2	inactive	–	inactive	20.9 µM (active)	–	–	20.9 µM (active)	–	inactive	–	20.9 µM (active)	–	–	–	18.7 µM (active)	–	inactive	–	inactive	–
CN1CCN(CCCN2c3ccccc3Sc3ccc(Cl)cc32)CC1	0.132 µM (active)	23.5 µM (active)	3.32 µM (active)	14.8 µM (active)	18.7 µM (active)	20.9 µM (active)	5.26 µM (active)	16.6 µM (active)	16.6 µM (active)	8.33 µM (active)	8.33 µM (active)	26.4 µM (active)	–	29.6 µM (active)	9.35 µM (active)	26.4 µM (active)	–	–	inactive	–
COc1cc2c(c(OC)c1OC)-c1ccc(OC)c(=O)cc1[C@@H](NC(C)=O)CC2	0.0033 µM (active)	inactive	inactive	inactive	–	–	inactive	–	–	inactive	–	–	–	inactive	–	–	inactive	–	–	–
Nc1nc2c(ncn2COC(CO)CO)c(=O)[nH]1	11.8 µM (active)	2.64 µM (active)	20.9 µM (active)	1.32 µM (active)	20.9 µM (active)	26.4 µM (active)	2.64 µM (active)	10.5 µM (active)	18.7 µM (active)	14.8 µM (active)	1.05 µM (active)	20.9 µM (active)	–	9.35 µM (active)	–	20.9 µM (active)	23.5 µM (active)	–	–	–
CC1(C)O[C@H]2CC(=O)OC[C@]23[C@H]2CC[C@@]4(C)[C@H](c5ccoc5)OC(=O)[C@H]5O[C@]54[C@]2(C)C(=O)C[C@@H]13	–	inactive	inactive	–	–	inactive	inactive	inactive	inactive	inactive	inactive	inactive	inactive	inactive	inactive	inactive	inactive	–	–	–
NC12CC3CC(CC(C3)C1)C2	–	inactive	–	26.4 µM (active)	inactive	–	0.118 µM (active)	–	inactive	–	–	–	–	16.6 µM (active)	1.18 µM (active)	–	–	–	–	–
CC(COc1ccccc1)N(CCCl)Cc1ccccc1 (centres undefined)	–	inactive	–	inactive	inactive	–	inactive	–	–	–	–	–	–	inactive	–	–	inactive	–	–	–
CNCCCC12CCC(c3ccccc31)c1ccccc12	–	20.9 µM (active)	–	16.6 µM (active)	20.9 µM (active)	26.4 µM (active)	23.5 µM (active)	20.9 µM (active)	23.5 µM (active)	10.5 µM (active)	13.2 µM (active)	20.9 µM (active)	–	–	16.6 µM (active)	29.6 µM (active)	20.9 µM (active)	–	–	–
CCOC(=O)C(C)(C)Oc1ccc(Cl)cc1	–	inactive	–	inactive	inactive	–	0.662 µM (active)	inactive	–	inactive	inactive	–	inactive	inactive	–	–	inactive	–	–	–
CC(C)C(=O)Nc1ccc([N+](=O)[O-])c(C(F)(F)F)c1	–	8.33 µM (active)	13.2 µM (active)	6.62 µM (active)	–	3.32 µM (active)	3.32 µM (active)	0.935 µM (active)	inactive	13.2 µM (active)	7.43 µM (active)	8.33 µM (active)	–	1.87 µM (active)	1.66 µM (active)	3.72 µM (active)	inactive	–	–	–
CN1C2CCC1CC(OC(=O)C(CO)c1ccccc1)C2 (centres undefined)	–	inactive	inactive	inactive	inactive	inactive	–	inactive	inactive	inactive	inactive	inactive	inactive	inactive	–	inactive	inactive	–	inactive	inactive
COC(=O)Nc1nc2ccc(C(=O)c3cccs3)cc2[nH]1	–	0.001 µM (active)	0.001 µM (active)	0.001 µM (active)	–	0.0132 µM (active)	–	–	0.0026 µM (active)	–	–	0.296 µM (active)	–	0.296 µM (active)	0.0743 µM (active)	0.0418 µM (active)	0.0105 µM (active)	–	–	–
CC(C)Cc1ccc(C(C)C(=O)O)cc1 (centres undefined)	–	inactive	–	1.62 µM (active)	–	inactive	–	inactive	–	–	–	–	inactive	inactive	inactive	inactive	inactive	–	–	–
Clc1ccc2nsnc2c1NC1=NCCN1	–	inactive	–	inactive	–	inactive	inactive	inactive	–	–	–	–	inactive	inactive	–	inactive	inactive	–	–	–
COc1ccccc1OCC(O)CN1CCN(CC(=O)Nc2c(C)cccc2C)CC1 (centres undefined)	–	inactive	inactive	inactive	–	inactive	–	inactive	inactive	inactive	inactive	inactive	–	–	–	inactive	inactive	–	–	–
Cn1c(=O)c2c(ncn2C)n(C)c1=O	–	inactive	–	inactive	inactive	inactive	–	–	inactive	inactive	–	–	–	inactive	inactive	inactive	inactive	–	inactive	–
